The values that follow come from PubChem BioAssay (NCI).

This is part of a sample that, as a whole, favours compounds with a hit. Of some 83,000 tested, about 20% had one in any assay.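 Testing used 96-well plates and a 48-hour single-concentration exposure. Example: -40 means 40% of the starting cells died.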 Unmarked numbers belong to inactive results. The source made the active and inactive calls. How the source made its calls: active means growth percent below 10; inactive means the rest.

Common to all, as to experiment: NCI-60 one-dose screen, 48 h (100 = growth as untreated, 0 = no growth, -100 = all killed)
Common to all, as to conditions: 10 µM

For experiment [1], the system named is HOP-92 NSCLC.
In experiment [2] the test system is K-562 leukemia.
For experiment [3], the system named is RXF 393 renal.
Experiment [4] deals with SK-MEL-2 melanoma.
The test system of experiment [5] is SN12C renal.
The subject of experiment [6] is TK-10 renal.
Experiment [7] deals with A498 renal.
For experiment [8], the system named is RPMI-8226 leukemia.
In experiment [9] the test system is OVCAR-3 ovarian.
For experiment [10], the system named is MDA-MB-435 melanoma.
Experiment [11] concerns HCC-2998 colon.
Experiment [12] relates to CAKI-1 renal.
The subject of experiment [13] is UACC-257 melanoma.

Take `C[C@@H]1CCC/C=C/[C@H]2C[C@@H](O)C[C@@H]2[C@@H](O)/C=C/C(=O)O1`: the growth is -4.99% (active) in experiment [1]; 15% in experiment [2]; -8.61% (active) in [3]; -38.9% (active) in experiment [4]; 11.4% in experiment [5]; -45% (active) in experiment [6]. In addition, the growth in experiment [7] was -14.7% (active); in [8], -1.65% (active); in experiment [9], -1.9% (active); in [10] it was 17.5%; in experiment [11] it was 21.1%.

Take `COc1cccc2c1cc([N+](=O)[O-])c1c(C(=O)O)cc3c(c12)OCO3`: the growth is 95.3% in experiment [1]; 97.6% in experiment [2]; 104% in experiment [3]; 108% in [4]; 113% in experiment [5]; 100% in experiment [6]. The growth is 87.1% in [12]; 114% in [7]; 97.7% in [8]; 126% in [9]; 107% in experiment [10]; 91.3% in experiment [11].

Consider `C/C=C\C(=O)O[C@@H]1CC2O[C@@H]3C=C(C)C(=O)C[C@]3(C)[C@]1(C)[C@]21CO1`, for which the growth in experiment [1] is -17.5% (active); in [2] it was -6.67% (active); in experiment [3] it was -31.6% (active); in experiment [4] it was -43.2% (active); in [5], -6.14% (active); in experiment [6], -19.4% (active). In addition, the growth is -30.2% (active) in [7]; -31.2% (active) in [8]; -3.17% (active) in experiment [9]; -34.3% (active) in experiment [10]; -23.5% (active) in [11].

Take `CC(C)(O)/C=C/C(=O)[C@](C)(O)[C@H]1[C@H](O)C[C@@]2(C)[C@H]3CC=C4[C@@H](C[C@H](O)C(=O)C4(C)C)[C@]3(C)C(=O)C[C@]12C`: the growth in experiment [1] was -36.4% (active); in experiment [2] it was 12.1%; in experiment [3], -35.3% (active); in experiment [4], -28.2% (active); in [5], 9.22% (active); in [6], -33% (active). Moreover, the growth in [12] was -60.5% (active); in experiment [7] it was -73.1% (active); in [8] it was 3.64% (active); in experiment [9] it was 1% (active); in experiment [10], 9.08% (active); in experiment [11], 36.1%.

`CC1=C(CN(O)C(N)=O)C2=C(C)C3(CC3)[C@](C)(O)C(=O)C2=C1`: the growth in [1] was -3.67% (active); in [2], 0.207% (active); in experiment [3], -85.3% (active); in experiment [13] it was 6.8% (active); in experiment [4] it was -28.8% (active); in experiment [5] it was 25.1%. Moreover, the growth in experiment [6] is -5.27% (active); in experiment [12], 4.61% (active); in [7], -76.5% (active); in experiment [8], -22.7% (active); in [9], -3.14% (active); in experiment [10] it was -42.8% (active). Besides, the growth in experiment [11] is -63.1% (active).

For `N#Cc1nc(-c2ccccc2)oc1N1CCC(S(=O)(=O)F)CC1`, the growth in experiment [1] was 94.2%; in experiment [2], 103%; in [3], 92.3%; in experiment [13], 107%; in experiment [4], 120%; in [5], 100%. Besides, the growth in experiment [6] is 113%; in experiment [12], 100%; in experiment [7], 108%; in experiment [8], 101%; in experiment [10], 98.8%; in experiment [11] it was 104%.

As for `CCC(C)[C@H]1C(=O)O[C@H](C(C)C)C(=O)N(C)[C@@H](C(C)C)C(=O)O[C@H](C(C)C)C(=O)N(C)[C@@H](C(C)C)C(=O)O[C@H](C(C)C)C(=O)N1C` (some centres undefined), the growth in [1] was -19% (active); in experiment [2] it was 6.74% (active); in experiment [3] it was 22%; in [4], -2.6% (active); in experiment [5], 7.58% (active); in experiment [6] it was 8.22% (active). Further, the growth in [7] was -8.55% (active); in experiment [8] it was -25.6% (active); in experiment [9], 19.9%; in experiment [10] it was 20%; in [11], 32.3%.

For `CC1=C[C@H]2O[C@@H]3C[C@H]4OC(=O)/C=C\C=C\[C@H]([C@@H](C)O)OCC/C(C)=C/C(=O)OC[C@@]2(CC1)[C@]4(C)[C@]31CO1`, the growth was -19.1% (active) in [1]; -6.8% (active) in experiment [2]; -70.5% (active) in [3]; -61.1% (active) in [4]; -16.1% (active) in experiment [5]; -24.5% (active) in experiment [6]. Moreover, the growth in experiment [7] is -80.8% (active); in [8], -30.5% (active); in experiment [9] it was -19.2% (active); in experiment [10] it was -83.5% (active); in experiment [11], -55.6% (active).

On to `CC(=O)O[C@@H]1C[C@H]2O[C@@H]3C=C(C)CC[C@]3(C)[C@]1(C)[C@]21CO1`, for which the growth was 16.8% in experiment [1]; 4.68% (active) in experiment [2]; 4.11% (active) in experiment [3]; -3.89% (active) in [4]; 20.7% in [5]; 66.6% in experiment [6]. The growth in [7] is 34.6%; in experiment [8], -14.7% (active); in [9] it was 14.7%; in experiment [10], 2.02% (active); in experiment [11], 8.92% (active).
